Experimental data as given in PubChem BioAssay AID1159580 (chemical genetic matrix, 2015).
Values joined by “and” are separate entries in the source; they are usually repeats but may differ in a detail not shown here. Identical values can stand only once. The campaign covered roughly 5,500 compounds. About 2,000 (36%) were called active. Roughly 18% stayed inconclusive and do not appear here. No stated cut-off is given here; in the data, active means normalized growth mostly below about 0.91 (no sharp cut-off); inconclusive means no clear call, values can overlap the other calls; inactive means mostly above about 0.92. Some of the results follow.

Test: chemical genetic growth profiling, strain panel (AID 1159580);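 further: tested at 20 µM; growth read once vehicle control cultures reached saturation at 30 °C; 1 = growth at the plate median or of vehicle wells; lower values mean less growth of the strain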
Settings: growth OD

Measured: normalized growth

CN(C)CCC(c1ccccc1)c1ccccn1 (centres undefined)
inactive: S. cerevisiae deletion strains, locus YJR066W, strain TOR1, active compounds read low 0.93 | S. cerevisiae deletion strains, locus YJR075W, strain HOC1, active compounds read low 1.01 and 0.951 | S. cerevisiae deletion strains, locus YKL009W, strain mrt4, active compounds read low 1.03 | S. cerevisiae deletion strains, locus YKL068W, active compounds read low 1 | S. cerevisiae deletion strains, locus YKL085W, strain MDH1 (second series), active compounds read low 1.01 | S. cerevisiae deletion strains, locus YKL085W, strain MDH1, active compounds read low 1.01 | S. cerevisiae deletion strains, locus YKL160W, strain elf1, active compounds read low 1.01 | S. cerevisiae deletion strains, locus YKL190W, strain CNB1, active compounds read low 1.01 | S. cerevisiae deletion strains, locus YKR001C, strain vps1, active compounds read low 1 | S. cerevisiae deletion strains, locus YKR026C, strain gcn3, active compounds read low 1.03 | S. cerevisiae deletion strains, locus YKR091W, strain srl3, active compounds read low 1 | S. cerevisiae deletion strains, locus YLL001W, strain dnm1, active compounds read low 1.02 | S. cerevisiae deletion strains, locus YLL026W, active compounds read low 1.02 | S. cerevisiae deletion strains, locus YLL041C, strain sdh2, active compounds read low 1.02 | S. cerevisiae deletion strains, locus YLR027C, strain aat2, active compounds read low 1.01 | S. cerevisiae deletion strains, locus YLR039C, strain RIC1, active compounds read low 1.05 | S. cerevisiae deletion strains, locus YLR058C, strain SHM2, active compounds read low 1 | S. cerevisiae deletion strains, locus YLR102C, strain apc9, active compounds read low 1 | S. cerevisiae deletion strains, locus YLR113W, strain HOG1, active compounds read low 0.981 | S. cerevisiae deletion strains, locus YLR221C, strain rsa3, active compounds read low 1.01 | S. cerevisiae deletion strains, locus YLR258W, strain gsy2, active compounds read low 1.01 | S. cerevisiae deletion strains, locus YLR262C, strain YPT6 (second series), active compounds read low 1.03 | S. cerevisiae deletion strains, locus YLR262C, strain YPT6, active compounds read low 1.01 | S. cerevisiae deletion strains, locus YLR268W, strain sec22, active compounds read low 1.04 | S. cerevisiae deletion strains, locus YLR320W, strain mms22, active compounds read low 1.01 | S. cerevisiae deletion strains, locus YLR330W, strain CHS5, active compounds read low 1.01 | S. cerevisiae deletion strains, locus YLR342W, strain FKS1 (second series), active compounds read low 1.03 | S. cerevisiae deletion strains, locus YLR342W, strain FKS1, active compounds read low 1.01 | S. cerevisiae deletion strains, locus YLR357W, strain rsc2, active compounds read low 1.02 | S. cerevisiae deletion strains, locus YLR370C, strain arc18, active compounds read low 1.02 | S. cerevisiae deletion strains, locus YLR371W, strain rom2, active compounds read low 1.01 | S. cerevisiae deletion strains, locus YLR384C, strain iki3, active compounds read low 1.01 | S. cerevisiae deletion strains, locus YLR418C, strain cdc73, active compounds read low 0.995 | S. cerevisiae deletion strains, locus YML016C, strain PPZ1, active compounds read low 1 | S. cerevisiae deletion strains, locus YML032C, strain rad52, active compounds read low 1.01 | S. cerevisiae deletion strains, locus YML120C, strain ndi1, active compounds read low 1.01 | S. cerevisiae deletion strains, locus YML124C, strain tub3, active compounds read low 1 | S. cerevisiae deletion strains, locus YMR058W, strain fet3, active compounds read low 1.02 | S. cerevisiae deletion strains, locus YMR078C, strain ctf18, active compounds read low 1.01 | S. cerevisiae deletion strains, locus YMR125W, strain sto1, active compounds read low 1.01 | S. cerevisiae deletion strains, locus YMR129W, active compounds read low 1.01 | S. cerevisiae deletion strains, locus YMR205C, strain PFK2, active compounds read low 1.01 | S. cerevisiae deletion strains, locus YMR223W, strain ubp8, active compounds read low 0.983 | S. cerevisiae deletion strains, locus YMR231W, strain pep5, active compounds read low 1.02 | S. cerevisiae deletion strains, locus YMR263W, strain SAP30, active compounds read low 1 and 0.998 | S. cerevisiae deletion strains, locus YMR307W, strain GAS1, active compounds read low 1.03 and 0.977 | S. cerevisiae deletion strains, locus YNL067W, strain RPL9B, active compounds read low 0.996 | S. cerevisiae deletion strains, locus YNL071W, strain lat1, active compounds read low 1.01 | S. cerevisiae deletion strains, locus YNL128W, strain TEP1, active compounds read low 1.02 | S. cerevisiae deletion strains, locus YNL175C, strain NOP13, active compounds read low 1.01 | S. cerevisiae deletion strains, locus YNL183C, strain NPR1, active compounds read low 0.939 | S. cerevisiae deletion strains, locus YNL197C, strain WHI3, active compounds read low 1.01 | S. cerevisiae deletion strains, locus YNL209W, strain ssb2, active compounds read low 1.02 | S. cerevisiae deletion strains, locus YNL224C, strain SQS1, active compounds read low 1 | S. cerevisiae deletion strains, locus YNL233W, strain BNI4, active compounds read low 1 | S. cerevisiae deletion strains, locus YNL248C, strain rpa49, active compounds read low 1 | S. cerevisiae deletion strains, locus YNL250W, strain rad50, active compounds read low 0.997 | S. cerevisiae deletion strains, locus YNL271C, strain bni1, active compounds read low 0.993 | S. cerevisiae deletion strains, locus YNL298W, strain CLA4, active compounds read low 1.01 | S. cerevisiae deletion strains, locus YNL307C, strain MCK1, active compounds read low 1.01 | S. cerevisiae deletion strains, locus YNL322C, strain KRE1 (second series), active compounds read low 1.01 | S. cerevisiae deletion strains, locus YNR049C, strain mso1, active compounds read low 1.02 | S. cerevisiae deletion strains, locus YNR052C, strain pop2, active compounds read low 1.01 | S. cerevisiae deletion strains, locus YOL006C, strain TOP1, active compounds read low 0.993 | S. cerevisiae deletion strains, locus YOL012C, strain htz1 2.13 | S. cerevisiae deletion strains, locus YOL147C, strain pex11, active compounds read low 1 | S. cerevisiae deletion strains, locus YOR001W, strain rrp6, active compounds read low 0.988 | S. cerevisiae deletion strains, locus YOR061W, strain CKA2, active compounds read low 1 | S. cerevisiae deletion strains, locus YOR069W, strain VPS5, active compounds read low 1.01 | S. cerevisiae deletion strains, locus YOR070C, strain gyp1, active compounds read low 1.01 | S. cerevisiae deletion strains, locus YOR080W, strain dia2, active compounds read low 1.01 | S. cerevisiae deletion strains, locus YOR083W, strain WHI5 (second series), active compounds read low 1.03 | S. cerevisiae deletion strains, locus YOR083W, strain WHI5, active compounds read low 1.01 | S. cerevisiae deletion strains, locus YOR106W, strain vam3, active compounds read low 1 | S. cerevisiae deletion strains, locus YOR136W, strain idh2, active compounds read low 0.99 | S. cerevisiae deletion strains, locus YOR144C, strain elg1, active compounds read low 0.995 | S. cerevisiae deletion strains, locus YOR184W, strain ser1, active compounds read low 1.01 | S. cerevisiae deletion strains, locus YOR231W, strain MKK1, active compounds read low 0.981 | S. cerevisiae deletion strains, locus YOR265W, strain rbl2, active compounds read low 1 | S. cerevisiae deletion strains, locus YOR270C, strain vph1, active compounds read low 0.997 | S. cerevisiae deletion strains, locus YOR290C, strain snf2, active compounds read low 1.04 | S. cerevisiae deletion strains, locus YOR316C, strain cot1, active compounds read low 1 | S. cerevisiae deletion strains, locus YPL051W, strain arl3, active compounds read low 1.01 | S. cerevisiae deletion strains, locus YPL055C, strain LGE1, active compounds read low 0.985 | S. cerevisiae deletion strains, locus YPL078C, strain atp4, active compounds read low 1.01 | S. cerevisiae deletion strains, locus YPL106C, strain sse1, active compounds read low 1 | S. cerevisiae deletion strains, locus YPL240C, strain hsp82, active compounds read low 0.989 | S. cerevisiae deletion strains, locus YPL256C, strain CLN2, active compounds read low 0.928 | S. cerevisiae deletion strains, locus YPR119W, strain clb2, active compounds read low 1 | S. cerevisiae deletion strains, locus YPR141C, strain kar3, active compounds read low 0.994 | S. cerevisiae deletion strains, locus YPR163C, strain tif3, active compounds read low 1.01 | S. cerevisiae deletion strains, locus YPR167C, strain met16, active compounds read low 0.999 | S. cerevisiae deletion strains, strain wtn01, active compounds read low 1 | S. cerevisiae strains, strain wild type, active compounds read low 1.01
